High-throughput results (PubChem)
Compounds with a hit are over-represented: about 3.4% of the library has one in this group of screens.
Vif inh = HIV Vif self-association inhibitors, primary screen, imaging, HEK293T, single point; HEK293T cells, Vif self-association by quenched fluorescence, 24 h; inhibition, % at 7.49 µM; actives 0.35% (n = 340,000); AID 602346, 2012; in the data active = inhibition above about 50%, passing the limit was not always enough
HSF1 activator = HSF-1 activators, primary screen, NIH3T3-HGL cells, MG132 stress, luminescence, single point | activation, % at 9 µM | NIH3T3-HGL HSF-1 luciferase reporter, 8 h; 100% = twice DMSO control signal | actives 1.7% (n = 300,000);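 active = mean replicate activation of at least 50% with a set share of replicates each reaching 50%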;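 note: 0% = median of the neutral control wells and 100% = twice that signal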
esBAF inh = Bmi1 luciferase reporter increase in mESCs, primary screen, esBAF inhibitor project, mouse ES cells, Bmi1 luciferase knock-in, single point. 24 h; 100% = twice the neutral-well signal. reporter increase, % at 12.5 µM. actives 2% (n = 350,000). AID 602393, 2012; in the data active = activation above about 40%;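 note: 0% = median of the plate's neutral control wells and 100% = double that signal; a rise in the Bmi1 reporter signal indicates esBAF inhibition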
HSF1 inh = HSF1 inhibitors in luciferase reporter cells, primary screen, cell-based, NIH3T3, luminescence; NIH3T3-HGL HSE-luciferase, MG132-induced, luminescence 8 h; active compounds read low; activity change, negative = inhibition, % at 7.5 µM (by protocol); actives 0.77% (n = 300,000); AID 2098, 2009;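 active = more than half of replicate wells show activity change below -50%, luminescence cut by over half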;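 note: luciferase reports HSF-1 transcriptional activity via heat shock element; 0% = median of DMSO wells and -100% = zero luminescence signal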
* marks the source's active call; other numbers are inactive results; ? = inconclusive; · = no result shown.

SMILES | Vif inh | HSF1 activator | esBAF inh | HSF1 inh
Cc1ccc(OCCCn2c(CO)nc3ccccc32)cc1 | -11 | -15 | 34 | 4
COC(=O)CC/C(O)=C1/C(=N)CC(C)(C)CC1=O | 9 | 58* | 4 | 23
COc1ccc(-c2oc3ccccc3c(=O)c2OC(C)=O)cc1 | 0 | 21 | 75* | -11
c1ccc(Nc2nc3ccccc3[nH]2)nc1 | -10 | 62* | ? | 14
COCCN1Cc2cccc(C(=O)Nc3ccc(C)cc3)c2C1=O | -6 | 19 | -10 | 3
Cc1c(C(=O)Nc2ccccc2)sc2ncn(CC(=O)N3CCCCC3)c(=O)c12 | 0 | -7 | -6 | -4
Cc1c(C(=O)Nc2ccc3c(c2)OCCO3)cnn1C | 15 | -65 | -40 | -61*
CN(C)C(=O)C[C@H]1CC[C@@H]2[C@H](COC[C@H](O)CN2CC2CCCC2)O1 | · | · | -2 | ·
Cc1cc(C)c(C)c(S(=O)(=O)ON2C(=O)c3ccccc3C2=O)c1C | -1 | 52* | -6 | 41
O=C(CCC1CCCCC1)NCCN1CCOCC1 | 7 | 10 | -1 | -1
CCc1ccc(NC(=O)C2CCC(CNC(=O)[C@@H]3Cc4ccccc4CN3)CC2)cc1 (some centres undefined) | -5 | -72 | 6 | -66*
Clc1ccc(Nc2ccc(Cl)nn2)cc1 | -5 | -65 | · | -55*
Cc1cc(N2CCOCC2)n2ncc(-c3ccccc3)c2n1 | · | -69 | -56 | -61*
Fc1ccccc1CSc1nnc(-c2cnccn2)n1Cc1ccco1 | 5 | 67* | · | 49
O=C(COc1ccc(Cl)cc1Cl)NC(=O)N1CCCCC1 | 23 | 26 | 59* | 18
Cc1ccc(Nc2nc(CSc3nnc(-c4ccccc4)n3C)cs2)cc1 | 10 | 43 | 20 | 15
CC(S(=O)(=O)c1ccccc1)S(=O)(=O)c1ccccc1 | 21 | · | 4 | ·
C[C@@H]1CCCCO[C@H](CN(C)C(=O)Cc2ccccc2)[C@@H](C)CN([C@H](C)CO)C(=O)c2cc(NC(=O)NC3CCCCC3)ccc2O1 | · | · | 1 | ·
Cc1cccc(OCC(=O)Nc2ccc3c(C)cc(=O)oc3c2)c1 | 0 | 6 | · | -3
COc1ccccc1NC(=O)CN1CCCCC1 | -2 | -10 | -5 | -2
COc1cc(/C=C/C(=O)NC(C)C2CC3CCC2C3)cc(OC)c1OC (centres undefined) | -2 | -91 | -14 | -88*
C[C@H]1CCCCO[C@@H](CN(C)C(=O)Nc2ccc(F)cc2)[C@@H](C)CN([C@@H](C)CO)C(=O)c2cc(NS(=O)(=O)c3ccccc3)ccc2O1 | · | · | 13 | ·
C[C@@H]1CCCCO[C@H](CN(C)S(=O)(=O)c2ccccc2)[C@@H](C)CN([C@@H](C)CO)C(=O)c2cc(NC(=O)Nc3ccc(F)cc3)ccc2O1 | · | · | -2 | ·
CC(C)(C)Cc1nnc(NC(=O)c2ccc([N+](=O)[O-])cc2)s1 | -1 | 16 | · | 3
COc1ccc(S(=O)(=O)Nc2cccc3c2O[C@@H](CN(C)CC2CCCCC2)[C@H](C)CN([C@H](C)CO)C3=O)cc1 | · | · | -4 | ·
SMILES | Vif inh | HSF1 activator | esBAF inh | HSF1 inh
CCOc1ccc(C2C=C(c3ccccc3)Nc3nnnn32)cc1 (centres undefined) | -21 | 24 | 51* | 5
C[C@H](CO)N1C[C@H](C)[C@@H](CN(C)C(=O)C2CC2)Oc2cc(C#C[C@@H](C)O)ccc2S1(=O)=O | · | · | -12 | ·
CC(=O)Nc1c(O)nc(SCC(=O)Nc2cccc(C)c2)[nH]c1=O | 0 | -18 | -1 | -4
CC1CCc2nc(/C(C#N)=C/c3cccnc3)sc2C1 (centres undefined) | 1 | 126* | · | 102
COc1ccc(OC)c(Nc2nc3ccc(C)cc3n3cnnc23)c1 | -9 | 74* | -3 | 19
C[C@@H]1CN([C@H](C)CO)C(=O)Cc2cc(NC(=O)C3CC3)ccc2O[C@@H]1CN(C)C(=O)Nc1ccc(C(F)(F)F)cc1 | · | · | 4 | ·
CC(C)n1c(CN(C)c2ccccc2)nc2ccccc21 | -6 | 26 | -4 | 3
COc1cc(Cl)c(CC(=O)c2c[nH]c3ccccc23)cc1OC | -9 | 62* | 6 | 13
O=C(OC1CCCCC1)c1ccc(NC(=O)c2ccco2)cc1 | -12 | -5 | 60* | -1
Nc1ccc(C(=O)OCc2nc3ccccc3[nH]2)cc1 | 4 | 10 | 55* | 7
COc1ccc(-c2cc(C(=O)NCc3cccs3)no2)cc1 | -1 | 22 | 42* | 14
Cc1ccc2nc(-c3ccccc3NC(=O)CCC(=O)O)c(=O)[nH]c2c1 | 8 | -80 | 6 | -74*
C[C@H](CO)N1C[C@H](C)[C@H](CN(C)S(C)(=O)=O)Oc2ncc(/C=C/c3ccccc3)cc2C1=O | · | · | -7 | ·
CC(=O)N1CCN(c2ccc(NC(=O)c3ccccc3Cl)cc2)CC1 | 22 | -17 | -2 | 2
COc1ccc(S(=O)(=O)N(C)C[C@H]2Oc3c(NC(=O)Nc4cccc5ccccc45)cccc3C(=O)N([C@H](C)CO)C[C@@H]2C)cc1 | · | · | 1 | ·
C/[N+]([O-])=C/c1c(OCc2ccccc2)ccc2ccccc12 | -9 | 29 | ? | 6
C/C=C/c1cnc2c(c1)C(=O)N([C@@H](C)CO)C[C@@H](C)[C@H](CN(C)C(=O)c1cccc(F)c1)O2 | · | · | 2 | ·
COc1ccc(C(=O)/C=C/c2ccc(OC)cc2OC)c(O)c1 | -4 | 21 | 88* | 6
COc1cc(/C=N/NS(=O)(=O)c2ccc(C)cc2)ccc1OCc1cccc(C(=O)O)c1 | 5 | -68 | -65 | -64*
CN1CCCC1CCNc1ccc2c(=O)c3ccccc3oc2c1 (centres undefined) | 2 | -3 | 32 | 4
CCc1ccc(N2C(=O)CC(NNc3nc4ccccc4s3)C2=O)cc1 (centres undefined) | -4 | 220* | · | 162
Cc1c(C(=O)Nc2cccc([N+](=O)[O-])c2)csc1-c1ccccc1 | 25 | 41 | 50* | 18
c1ccc(COc2ccc3nocc3c2)cc1 | · | 15 | 104* | 24
O=C(O)CCc1ccc(-c2ccc(Br)cc2)n1-c1cccc(O)c1 | -5 | 4 | 73* | 8
Cc1cc(C(=O)Nc2ccc3c(c2)CCC3)ccc1[N+](=O)[O-] | -3 | 55* | · | 28
SMILES | Vif inh | HSF1 activator | esBAF inh | HSF1 inh
C[C@H]1CCCCO[C@@H](CN(C)C(=O)CCCN(C)C)[C@@H](C)CN([C@@H](C)CO)C(=O)c2cc(NC(=O)c3ccccc3)ccc2O1 | · | · | -5 | ·
O=C(O)CCCNC(=O)/C=C/c1ccco1 | · | 9 | · | 0
Cn1cc(CCNC(=O)CC2C(=O)NCCN2Cc2cccc(Oc3ccccc3)c2)cn1 (centres undefined) | -1 | -77 | · | -69*
CC(C)C(=O)Nc1ccc(C(=O)c2ccccc2)cc1 | 13 | -37 | 67* | -19
CCS(=O)(=O)Nc1ccc2c(c1)OC[C@H](C)NC[C@@H](C)[C@@H](OC)CN(C)C2=O | · | · | -1 | ·
c1ccc(-c2nc(-c3ccccn3)no2)cc1 | · | 11 | -68 | 11
C[C@@H]1CCCCO[C@@H](CN(C)C(=O)c2ccncc2)[C@H](C)CN([C@H](C)CO)C(=O)c2cc(NS(=O)(=O)c3ccc(F)cc3)ccc2O1 | · | · | 7 | ·
OC(c1ccc(F)c(F)c1)c1nc(-c2ccccc2)cs1 (centres undefined) | 19 | · | -2 | ·
CCOc1cc(/C=N/Nc2nc(=O)[nH]nc2C)ccc1O | 1 | 5 | 22 | 7
